From PubChem BioAssay
Values joined by “and” are separate entries in the source; they are usually repeats but may differ in a detail not shown here. Equal values may be shown once. Active and inactive are the calls of the source. Unless noted, the rule behind the calls is not given here.

Key:
[1] = circadian clock period modulators, cell-based, LOPAC library, luminescence reporter (AID 2774); details: circadian reporter cells, at 7 µM, actives lie on both sides;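 note: values are relative to mean of DMSO wells on each plate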
[2] = Cy5 fluorescence quenching or enhancement artefacts, artefact control for HCV NS3 helicase inhibitor project, biochemical, LOPAC1280 (AID 687037); details: Cy5-DNA-NS3h complex fluorescence interference counterscreen
[3] = tested on: Aerobactin synthetase IucA (Klebsiella pneumoniae); assay: IucA aerobactin synthetase inhibitors, biochemical, Tocris library, absorbance (AID 1345561); details: purified IucA enzyme assay, absorbance (OD) read-out; stronger effect = lower value;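 tested at 8 µM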;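 note: 100% = enzyme without compound and 0% = no enzyme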
[4] = sensitizers of A549 cells to miR-34 induction, primary screen, imaging, A549 dox-inducible miR-34, nuclei and caspase counts (AID 1347080;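 active = compounds whose cell count with miR-34 switched on is under 0.7 times the count with it off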); details: A549 miR-34 inducible, Hoechst nuclei count, 48 h
[5] = phospholipid biosynthesis inhibitors in animal cells, primary screen, cell-based, LOPAC library, screen 4 (AID 1347384); details: phospholipid biosynthesis inhibition screen, at 10 µM
[6] = viability rescue of complex I mutant cybrids, primary screen, cell-based, galactose medium, ATP luminescence (AID 1645843;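 active = z-score of at least 1.8 in each of two replicates, scored against plate mean and spread of sample wells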;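 note: positive z means more ATP and so rescue of galactose-driven cybrid death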); details: complex I mutant cybrid cells, 72 h, stronger effect = higher value
[7] = tested on: Hepatitis C virus NS3 helicase; assay: HCV NS3 helicase inhibitors, primary screen, biochemical, fluorescence polarization, LOPAC1280 library (AID 687035; in the data active = inhibition above about 37%); details: Purified HCV NS3 helicase, Cy5-dT15 ssDNA binding fluorescence polarization; stronger effect = higher value; concentration not given here
[8] = hESC survival regulators, cell-based (AID 493140); details: human embryonic stem cell survival screen; stronger effect = higher value;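 note: cells exposed to compounds for four days before counting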
[9] = inhibitors of Cryptococcus chitosan production, flow cytometry, Cibacron Brilliant Red staining (AID 1347148); details: Cryptococcus neoformans chitosan, stronger effect = lower value; at 10 µM unless noted;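 note: compound exposure lasted three days at 37 degrees C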
[10] = survival rescue of mitochondrial mutant cells in low glucose, primary screen, MELAS cybrids, Rieske KO mouse fibroblasts, CellTiter-Glo (AID 1508586;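 active = mean z-score across replicates of 1.96 or higher in either the MELAS or the Rieske mutant cell line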;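 note: z relative to plate mean and SD of compound and empty wells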)
[11] = stronger effect = lower value, cell number ratio, induced over uninduced
[12] = measured here: relative caspase fold change +Dox/-Dox
[13] = measured here: total cells with miR-34 induction, stronger effect = lower value
[14] = measured here: total cells without miR-34 induction

With `Oc1cc2c(c(Cl)c1O)CCNCC2c1ccccc1` (stereo not given) the period change [1] was 0.11 h (inactive), the fluorescence ratio (interference) [2] was 0.6 (active) and the remaining activity [3] was 120% (inactive). For the same molecule, the fold change [4, 11] was 1.3 (inactive) and 0.885 (inactive), the fold change [4, 12] was 0.646 and 0.88 and the cell count [4, 13] was 5030 and 5850. For the same molecule, the cell count [4, 14] was 3880 and 6610, the outcome [5] was “inactive” and the z-score [6] was 0.1 (inactive) and -0.405 (inactive).

With `C[C@H](NC(=O)/C(C#N)=C/c1ccc(O)c(O)c1)c1ccccc1` the period change [1] was 0.035 h (inactive), the inhibition [7] was -1% (inactive) and the fluorescence ratio (interference) [2] was 1 (inactive). The remaining activity [3] was 111% (inactive), the fold change [4, 11] was 0.957 (inactive) and 0.876 (inactive) and the fold change [4, 12] was 2.11 and 1.78. The cell count [4, 13] was 6810 and 7420, the cell count [4, 14] was 7120 and 8470 and the outcome [5] was “inactive”. For the same molecule, the z-score [6] was -1 (inactive) and -0.545 (inactive).

In the case of `COc1ccc2c(c1)c(CC(=O)N1CCOCC1)c(C)n2C(=O)c1ccc(Cl)cc1`, the period change [1] was -0.115 h (inactive), the survival [8] was 105 (inactive) and the remaining activity [3] was 123% (inactive). The fold fluorescence [9] was 2.56 (active), the z-score ([10]; MELAS cybrid survival, CellTiter-Glo 48 h, stronger effect = higher value) was -0.237 (inactive) and the z-score ([10]; Rieske KO mouse fibroblast survival, CellTiter-Glo 72 h) was -0.286. For the same molecule, the z-score [6] was -0.295 (inactive).

With `CC(C)[C@@H]1CC[C@@H](C)C[C@@H]1P(=O)(c1ccccc1)c1ccccc1` the inhibition [7] was 2% (inactive), the fluorescence ratio (interference) [2] was 1 (inactive) and the remaining activity [3] was 100% (inactive). The fold change [4, 11] was 0.961 (inactive) and 0.925 (inactive), the fold change [4, 12] was 0.895 and 1.06 and the cell count [4, 13] was 8530 and 7980. The cell count [4, 14] was 8880 and 8620, the outcome [5] was “inactive” and the z-score [6] was 0.1 (inactive) and -0.24 (inactive).

In the case of `Cc1ccc2c(c1)C(=O)C1(O)CCN(c3ccccc3)C1=N2` (stereo not given), the remaining activity [3] was 119% (inactive), the fold change [4, 11] was 0.944 (inactive) and 1.14 (inactive) and 0.93 (inactive) and the fold change [4, 12] was 1.39 and 0.747 and 0.79. For the same molecule, the cell count [4, 13] was 2140 and 6710 and 5140, the cell count [4, 14] was 2270 and 5900 and 5530 and the z-score [6] was 0.035 (inactive).

With `CC(C)(CO)Cc1cc(C(C)(C)C)c(O)c(C(C)(C)C)c1` the period change [1] was 0.05 h (inactive), the inhibition [7] was 0% (inactive) and the fluorescence ratio (interference) [2] was 1 (inactive). For the same molecule, the remaining activity [3] was 101% (inactive), the fold change [4, 11] was 1.04 (inactive) and 0.971 (inactive) and the fold change [4, 12] was 1.88 and 0.81. The cell count [4, 13] was 7090 and 8690, the cell count [4, 14] was 6800 and 8950 and the outcome [5] was “inactive”. For the same molecule, the z-score [6] was -1.4 (inactive) and -0.73 (inactive).

In the case of `c1ccc(C(NCc2cccnc2)(c2ccccc2)c2ccccc2)cc1`, the inhibition [7] was 0% (inactive), the fluorescence ratio (interference) [2] was 1 (inactive) and the remaining activity [3] was 95% (inactive). The fold change [4, 11] was 1.09 (inactive) and 0.901 (inactive), the fold change [4, 12] was 1.48 and 1.53 and the cell count [4, 13] was 7080 and 6130. For the same molecule, the cell count [4, 14] was 6480 and 6800, the outcome [5] was “inactive” and the z-score [6] was -1.03 (inactive) and -0.695 (inactive).
